Source: PubChem BioAssay (National Center for Advancing Translational Sciences (NCATS))
ASM inhibitor = Inhibitors of Secretory Acid Sphingomyelinase (S-ASM): qHTS. AID 504937, 2011. placental ASM, HMU-PC fluorogenic substrate, 60 min. Sphingomyelin phosphodiesterase (Homo sapiens), P17405. 340,000 compounds, 0.006% hits. Potency, µM (series often up to 57.5 µM), for inactives: at the highest dose activity change, negative = inhibition, usual class: inhibitors; further: potency means the concentration at half of the fitted maximal effect
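Human placenta-derived ASM preincubated with compound 10 min at room temperature, then reacted with 9 uM (final) fluorogenic HMU-PC substrate for 60 min at 37 C. Stop solution raises pH to 10; fluorescence read at Ex 386/Em 447 nm.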
Apoferritin bind = qHTS Assay for Identification of Novel General Anesthetics | Ferritin light chain (Equus caballus), P02791 | apoferritin/1-aminoanthracene competitive binding, fluorescence | Potency, µM (doses to about 77.5 µM), inactives show at the highest dose activity change, negative = displacement, usual class: inhibitors | 350,000 compounds, 0.074% hits; further: potency means the concentration at half of the fitted maximal effect; on the % scale 0 is the no-effect control and ±100 the full control effect; nearly all actives have a fitted effect of over 20% in size
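In PBS, apoferritin at 10 uM is loaded with 1-AMA from a 50% saturated solution. After 10 min of compound exposure at ambient temperature, reduced 535 nm fluorescence indicates probe displacement.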
hERG WT inh = qHTS for Inhibitors of KCHN2 3.1: Wildtype qHTS; AID 720551, 2013; activity change, % at 1.84 µM; Voltage-gated inwardly rectifying potassium channel KCNH2 (Homo sapiens), Q12809; 340,000 compounds, 0.37% hits; U2OS, BacMam KCNH2, thallium flux FluxOr; hits give low values;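 active means maximum activity change below -70%; inconclusive means maximum activity change between -70% and -50%; inactive means maximum activity change above -50%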; further: on the % scale 0 is the no-effect control and ±100 the full control effect
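U2OS cells transduced with wild-type KCNH2 virus are loaded with FluxOr dye for 45 min, and thallium flux is measured in kinetic reads before and after stimulation buffer. Rate constants are normalized to DMSO controls.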
mIDH1 inhibitor = qHTS for Inhibitors of mutant isocitrate dehydrogenase 1 (IDH1): qHTS. IDH1-R132H enzyme, NADPH consumption, diaphorase/resazurin fluorescence. Potency, µM (series often up to 76.6 µM), for inactives: top-dose activity change, negative = inhibition, usual class: inhibitors. 390,000 compounds, 0.093% hits; further: potency means the concentration at half of the fitted maximal effect; on the % scale 0 is the no-effect control and ±100 the full control effect; nearly all actives have a fitted effect of over 65% in size
Target sequence (O75874 whole entry R132H, stated change not applied): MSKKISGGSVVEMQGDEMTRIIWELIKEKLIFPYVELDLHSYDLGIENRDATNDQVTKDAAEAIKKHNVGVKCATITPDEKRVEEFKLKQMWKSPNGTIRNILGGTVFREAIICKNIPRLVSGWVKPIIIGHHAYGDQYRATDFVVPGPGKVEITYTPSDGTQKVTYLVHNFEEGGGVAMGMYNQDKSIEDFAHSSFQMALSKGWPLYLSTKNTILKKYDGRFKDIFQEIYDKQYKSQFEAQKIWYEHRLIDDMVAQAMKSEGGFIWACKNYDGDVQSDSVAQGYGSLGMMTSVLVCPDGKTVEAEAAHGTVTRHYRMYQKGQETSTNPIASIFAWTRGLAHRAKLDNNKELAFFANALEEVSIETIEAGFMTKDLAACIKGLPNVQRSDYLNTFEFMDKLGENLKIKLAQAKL
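IDH1-R132H (0.5 ug/mL) preincubated 30 min with compound, then NADPH (0.016 mM) and alpha-KG (2 mM) added; 80 min at RT, pH 7.5. Remaining NADPH coupled via diaphorase/resazurin to fluorescence (540/590 nm); concentration-response curves normalized to no-enzyme control.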
KCNH2 3.1 block = qHTS for Inhibitors of KCHN2 3.1: Mutant qHTS. U2OS KCNH2 3.1, thallium flux FluxOr; hits give low values. activity change, % (tested at about 1.8 µM). 340,000 compounds, 0.95% hits;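 active means maximum activity change below -70%; inconclusive means maximum activity change from -70% to -50%; inactive means maximum activity change above -50%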;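 further: thallium influx rate constant from kinetic fluorescence after stimulation buffer; on the % scale 0 is the no-effect control and ±100 the full control effect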
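U2OS cells transduced with KCNH2 3.1 mutant virus (1.77 x 10^8 /mL, 4 h), plated overnight at 37 C, loaded 45 min with FluxOr dye plus Red40 quencher. Thallium flux rate constant from kinetic reads after stimulation buffer, normalised to controls.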
Starred values were filed as active, the others as inactive; [ ] = dose if it differs, or a comment. Sampled rows, rich in hits. Any-hit rate of the full collection: about 1.2%. Unless noted, the call rests on the fitted dose curve; in most records, active means well fitted inhibition curve with a large enough effect; inconclusive means small, poorly fitted or top-dose-only effect; inactive means no such curve, though single readings can be large or run the other way.

Cc1ccc(C)c(N2CCN(C(=O)C3CCN(c4nc(-c5ccc(C(C)C)cc5)no4)CC3)CC2)c1 was read as Apoferritin bind -6% and mIDH1 inhibitor -17%.
For C=CCn1c(SCC(=O)Nc2ccc(OC)cc2)nnc1-c1cnccn1 the results were ASM inhibitor -1%, Apoferritin bind -10%, hERG WT inh -4, mIDH1 inhibitor 29% and KCNH2 3.1 block 4.
For NC(=O)c1ccccc1NC(=O)CN1CCN(Cc2ccccc2)CC1 the results were ASM inhibitor 0%, Apoferritin bind -7%, hERG WT inh -35, mIDH1 inhibitor -3% and KCNH2 3.1 block -77*.
COCc1cc(C)nc2c1C(=O)NC(c1ccc(Br)cc1)N2Cc1ccccc1 (centres undefined) was read as Apoferritin bind -6% and mIDH1 inhibitor 12%.
`CN1C(=O)/C(=C/c2ccc3c(c2)OCO3)N=C1c1ccccc1` gave ASM inhibitor 21%, Apoferritin bind -1%, hERG WT inh -2, mIDH1 inhibitor 4% and KCNH2 3.1 block -123*.
Screening Cc1ccc(CN2CCN(Cc3ccc(-n4cccn4)cc3C)CC2CCO)cc1 (centres undefined) returned ASM inhibitor -2%, Apoferritin bind -10%, hERG WT inh -91*, mIDH1 inhibitor 8% and KCNH2 3.1 block -158*.
For CCOC(=O)c1[nH]c(C)c(CCC(=O)Nc2c(C)cc(C)cc2C)c1C the results were Apoferritin bind 69% and mIDH1 inhibitor 18%.
`CC(C)(C)c1cc(-c2csc(Nc3ccccc3)[n+]2Cc2ccc(C(=O)O)cc2)cc(C(C)(C)C)c1O` gave ASM inhibitor -17%, Apoferritin bind -8%, hERG WT inh -3, mIDH1 inhibitor 37µM* and KCNH2 3.1 block 4.
`O=C(Nc1cccc2ccccc12)/C(=C\c1cccc([N+](=O)[O-])c1)NC(=O)c1cccs1` gave ASM inhibitor -9%, Apoferritin bind -4%, hERG WT inh -103*, mIDH1 inhibitor 1% and KCNH2 3.1 block -86*.
For Cc1ccc(NC(=O)C(C)N2CCc3ccccc3C2)cc1 (centres undefined) the results were ASM inhibitor -1%, Apoferritin bind 4%, hERG WT inh -4, mIDH1 inhibitor 0% and KCNH2 3.1 block -115*.
CCOc1ccc(NC(=O)C2CSC(c3ccncc3)=N2)cc1 (centres undefined) was read as ASM inhibitor 3%, Apoferritin bind 3%, hERG WT inh -120*, mIDH1 inhibitor -3% and KCNH2 3.1 block -173*.
`CCOC(=O)C1(CCCc2ccccc2)CCN(Cc2cnc(C)s2)CC1` gave ASM inhibitor 6%, Apoferritin bind -19%, hERG WT inh -91*, mIDH1 inhibitor -5% and KCNH2 3.1 block -23.
For CC(=O)Nc1ccc(NC(=O)COc2ccc([N+](=O)[O-])cc2)cc1 the results were ASM inhibitor -4%, Apoferritin bind -1%, hERG WT inh -3, mIDH1 inhibitor 5% and KCNH2 3.1 block -10.
COc1cc2c(cc1OC)C1O[C@](CCCCN3C(=O)c4ccccc4C3=O)(C2)OC2=C1C(=O)c1ccccc1C2=O was read as Apoferritin bind -21%[15.3 µM].
For COc1cc(OC)cc(-c2nnc(NC(=O)CCS(=O)(=O)c3ccccc3)o2)c1 the results were hERG WT inh 1, mIDH1 inhibitor -3% and KCNH2 3.1 block -11.
For O=[N+]([O-])c1ccc(OCCCCN2CCc3ccccc3C2)cc1 the results were ASM inhibitor -3%, Apoferritin bind -21%, hERG WT inh -16, mIDH1 inhibitor 15% and KCNH2 3.1 block -71*.
Screening CC(NC(=O)c1ccccc1NC(=O)c1ccco1)C(=O)O (centres undefined) returned ASM inhibitor 3%, Apoferritin bind -4%, hERG WT inh -11, mIDH1 inhibitor 0% and KCNH2 3.1 block 8.
CN(C(=O)CSc1nc2ccccc2n1Cc1cccc(C(F)(F)F)c1)c1ccccc1 was read as Apoferritin bind 99% and mIDH1 inhibitor -15%.
